Laboratory results from paper PMC11006913.
Residue numbers refer to the chain shown, from its start.

Key:
Experiment in all cases: PBM; 200 nM protein, PBS
Settings in all cases: dsDNA, one strand shown
PAX4 [1] = target: T1, PAX4 (Homo sapiens, UniProt O43316 9-242, R200K)
T1 sequence: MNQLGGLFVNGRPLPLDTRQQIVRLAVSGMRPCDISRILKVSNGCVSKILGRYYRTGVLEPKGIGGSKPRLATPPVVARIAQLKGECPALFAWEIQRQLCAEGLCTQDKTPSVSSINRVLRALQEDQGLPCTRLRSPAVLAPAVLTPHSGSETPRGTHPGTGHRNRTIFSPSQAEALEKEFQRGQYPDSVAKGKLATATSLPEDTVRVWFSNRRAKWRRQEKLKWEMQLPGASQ

PAX4 [2] = target: T2, PAX4 (Homo sapiens, UniProt O43316 9-242)
T2 sequence: T1 sequence with K192R

PAX4 [3] = target: T3, PAX4 (Homo sapiens, UniProt O43316 9-242, R200Q)
T3 sequence: T1 sequence with K192Q

PAX4 [4] = target: T4, PAX4 (Homo sapiens, UniProt O43316 9-242, F177V)
T4 sequence: T1 sequence with F169V, K192R

PAX4 [5] = target: T5, PAX4 (Homo sapiens, UniProt O43316 9-242, F177Y)
T5 sequence: T1 sequence with F169Y, K192R

PAX4 [6] = target: T6, PAX4 (Homo sapiens, UniProt O43316 9-242, R227W)
T6 sequence: T1 sequence with K192R, R219W

VAX1 [7] = target: VAX1 (Homo sapiens, UniProt Q5SQQ9 86-172)
VAX1 [8] = target: VAX1 (Homo sapiens, UniProt Q5SQQ9 86-172, T142I)
VAX1 [9] = target: VAX1 (Homo sapiens, UniProt Q5SQQ9 86-172, K157R)
PROP1 [10] = target: PROP1 (Homo sapiens, UniProt O75360 56-141)
PROP1 [11] = target: PROP1 (Homo sapiens, UniProt O75360 56-141, R99H)
PROP1 [12] = target: PROP1 (Homo sapiens, UniProt O75360 56-141, F88S)
Sequence of PROP1 (Homo sapiens, UniProt O75360 56-141, F88S) (O75360 56-141 F88S): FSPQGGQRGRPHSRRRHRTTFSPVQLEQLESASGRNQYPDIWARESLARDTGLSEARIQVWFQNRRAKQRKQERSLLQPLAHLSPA

Sequence of PROP1 (Homo sapiens, UniProt O75360 56-141, R99H) (O75360 56-141 R99H): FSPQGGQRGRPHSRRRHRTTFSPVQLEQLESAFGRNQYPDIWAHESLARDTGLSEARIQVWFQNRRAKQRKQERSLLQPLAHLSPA
Sequence of PROP1 (Homo sapiens, UniProt O75360 56-141) (O75360 56-141): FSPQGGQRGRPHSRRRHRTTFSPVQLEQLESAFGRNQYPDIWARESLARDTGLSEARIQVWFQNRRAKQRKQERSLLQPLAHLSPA
Sequence of VAX1 (Homo sapiens, UniProt Q5SQQ9 86-172, K157R) (Q5SQQ9 86-172 K157R): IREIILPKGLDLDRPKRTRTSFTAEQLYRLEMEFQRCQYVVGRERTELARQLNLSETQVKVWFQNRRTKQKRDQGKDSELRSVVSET
Sequence of VAX1 (Homo sapiens, UniProt Q5SQQ9 86-172) (Q5SQQ9 86-172): as the sequence (Q5SQQ9 86-172 K157R) above, with R72K counted along it
Sequence of VAX1 (Homo sapiens, UniProt Q5SQQ9 86-172, T142I) (Q5SQQ9 86-172 T142I): as the sequence (Q5SQQ9 86-172 K157R) above, with T57I, R72K counted along it

Row | Sequence | binding signal (PAX4 [1]) | binding signal (PAX4 [2]) | binding signal (PAX4 [3]) | binding signal (PAX4 [4]) | binding signal (PAX4 [5]) | binding signal (PAX4 [6]) | binding signal (VAX1 [7]) | binding signal (VAX1 [8]) | binding signal (VAX1 [9]) | binding signal (PROP1 [10]) | binding signal (PROP1 [11]) | binding signal (PROP1 [12])
1 | AGGTTGCC | 9.39 upbm affinity estimate (log intensity, higher = more binding, comparable within an allelic series) | 9.33 upbm affinity estimate (log intensity, higher = more binding, comparable within an allelic series) | 9.49 upbm affinity estimate (log intensity, higher = more binding, comparable within an allelic series) | 9.35 upbm affinity estimate (log intensity, higher = more binding, comparable within an allelic series) | 9.33 upbm affinity estimate (log intensity, higher = more binding, comparable within an allelic series) | 9.35 upbm affinity estimate (log intensity, higher = more binding, comparable within an allelic series) |  |  |  |  |  | 
2 | GAAGCTTC | 9.21 upbm affinity estimate (log intensity, higher = more binding, comparable within an allelic series) | 9.26 upbm affinity estimate (log intensity, higher = more binding, comparable within an allelic series) | 9.45 upbm affinity estimate (log intensity, higher = more binding, comparable within an allelic series) | 9.5 upbm affinity estimate (log intensity, higher = more binding, comparable within an allelic series) | 9.42 upbm affinity estimate (log intensity, higher = more binding, comparable within an allelic series) | 9.35 upbm affinity estimate (log intensity, higher = more binding, comparable within an allelic series) | 6.86 upbm affinity estimate (log intensity, higher = more binding, comparable within an allelic series) | 7.04 upbm affinity estimate (log intensity, higher = more binding, comparable within an allelic series) | 6.85 upbm affinity estimate (log intensity, higher = more binding, comparable within an allelic series) |  |  | 
3 | TAATTCGA | 11.8 upbm affinity estimate (log intensity, higher = more binding, comparable within an allelic series) | 12.4 upbm affinity estimate (log intensity, higher = more binding, comparable within an allelic series) | 11.7 upbm affinity estimate (log intensity, higher = more binding, comparable within an allelic series) | 10.6 upbm affinity estimate (log intensity, higher = more binding, comparable within an allelic series) | 11.2 upbm affinity estimate (log intensity, higher = more binding, comparable within an allelic series) | 11 upbm affinity estimate (log intensity, higher = more binding, comparable within an allelic series) |  |  |  |  |  | 
4 | ACTAATTC | 11.6 upbm affinity estimate (log intensity, higher = more binding, comparable within an allelic series) | 12.1 upbm affinity estimate (log intensity, higher = more binding, comparable within an allelic series) | 11.8 upbm affinity estimate (log intensity, higher = more binding, comparable within an allelic series) | 10.4 upbm affinity estimate (log intensity, higher = more binding, comparable within an allelic series) | 10.9 upbm affinity estimate (log intensity, higher = more binding, comparable within an allelic series) | 10.9 upbm affinity estimate (log intensity, higher = more binding, comparable within an allelic series) |  |  |  |  |  | 
5 | CCGTCCGA | 9.27 upbm affinity estimate (log intensity, higher = more binding, comparable within an allelic series) | 9.39 upbm affinity estimate (log intensity, higher = more binding, comparable within an allelic series) | 9.28 upbm affinity estimate (log intensity, higher = more binding, comparable within an allelic series) | 9.26 upbm affinity estimate (log intensity, higher = more binding, comparable within an allelic series) | 9.27 upbm affinity estimate (log intensity, higher = more binding, comparable within an allelic series) | 9.25 upbm affinity estimate (log intensity, higher = more binding, comparable within an allelic series) |  |  |  | 6.64 upbm affinity estimate (log intensity, higher = more binding, comparable within an allelic series) | 6.59 upbm affinity estimate (log intensity, higher = more binding, comparable within an allelic series) | 6.67 upbm affinity estimate (log intensity, higher = more binding, comparable within an allelic series)
6 | ACCGAGCC | 9.37 upbm affinity estimate (log intensity, higher = more binding, comparable within an allelic series) | 9.52 upbm affinity estimate (log intensity, higher = more binding, comparable within an allelic series) | 9.41 upbm affinity estimate (log intensity, higher = more binding, comparable within an allelic series) | 9.22 upbm affinity estimate (log intensity, higher = more binding, comparable within an allelic series) | 9.25 upbm affinity estimate (log intensity, higher = more binding, comparable within an allelic series) | 9.41 upbm affinity estimate (log intensity, higher = more binding, comparable within an allelic series) |  |  |  | 6.86 upbm affinity estimate (log intensity, higher = more binding, comparable within an allelic series) | 6.94 upbm affinity estimate (log intensity, higher = more binding, comparable within an allelic series) | 6.77 upbm affinity estimate (log intensity, higher = more binding, comparable within an allelic series)
7 | CACCGGCC | 9.22 upbm affinity estimate (log intensity, higher = more binding, comparable within an allelic series) | 9.3 upbm affinity estimate (log intensity, higher = more binding, comparable within an allelic series) | 9.31 upbm affinity estimate (log intensity, higher = more binding, comparable within an allelic series) | 9.16 upbm affinity estimate (log intensity, higher = more binding, comparable within an allelic series) | 9.17 upbm affinity estimate (log intensity, higher = more binding, comparable within an allelic series) | 9.27 upbm affinity estimate (log intensity, higher = more binding, comparable within an allelic series) |  |  |  | 6.75 upbm affinity estimate (log intensity, higher = more binding, comparable within an allelic series) | 6.63 upbm affinity estimate (log intensity, higher = more binding, comparable within an allelic series) | 6.3 upbm affinity estimate (log intensity, higher = more binding, comparable within an allelic series)
8 | AGCGCTGC | 9.36 upbm affinity estimate (log intensity, higher = more binding, comparable within an allelic series) | 9.27 upbm affinity estimate (log intensity, higher = more binding, comparable within an allelic series) | 9.34 upbm affinity estimate (log intensity, higher = more binding, comparable within an allelic series) | 9.36 upbm affinity estimate (log intensity, higher = more binding, comparable within an allelic series) | 9.24 upbm affinity estimate (log intensity, higher = more binding, comparable within an allelic series) | 9.35 upbm affinity estimate (log intensity, higher = more binding, comparable within an allelic series) |  |  |  |  |  | 
9 | CTTCGTTC | 9.33 upbm affinity estimate (log intensity, higher = more binding, comparable within an allelic series) | 9.37 upbm affinity estimate (log intensity, higher = more binding, comparable within an allelic series) | 9.51 upbm affinity estimate (log intensity, higher = more binding, comparable within an allelic series) | 9.56 upbm affinity estimate (log intensity, higher = more binding, comparable within an allelic series) | 9.5 upbm affinity estimate (log intensity, higher = more binding, comparable within an allelic series) | 9.58 upbm affinity estimate (log intensity, higher = more binding, comparable within an allelic series) |  |  |  |  |  | 
10 | CCGCGAGC | 9.36 upbm affinity estimate (log intensity, higher = more binding, comparable within an allelic series) | 9.36 upbm affinity estimate (log intensity, higher = more binding, comparable within an allelic series) | 9.27 upbm affinity estimate (log intensity, higher = more binding, comparable within an allelic series) | 9.16 upbm affinity estimate (log intensity, higher = more binding, comparable within an allelic series) | 9.2 upbm affinity estimate (log intensity, higher = more binding, comparable within an allelic series) | 9.31 upbm affinity estimate (log intensity, higher = more binding, comparable within an allelic series) |  |  |  |  |  | 
11 | GGAAGCCC | 9.27 upbm affinity estimate (log intensity, higher = more binding, comparable within an allelic series) | 9.25 upbm affinity estimate (log intensity, higher = more binding, comparable within an allelic series) | 9.38 upbm affinity estimate (log intensity, higher = more binding, comparable within an allelic series) | 9.32 upbm affinity estimate (log intensity, higher = more binding, comparable within an allelic series) | 9.3 upbm affinity estimate (log intensity, higher = more binding, comparable within an allelic series) | 9.35 upbm affinity estimate (log intensity, higher = more binding, comparable within an allelic series) |  |  |  |  |  | 
12 | ATACATAT | 10.7 upbm affinity estimate (log intensity, higher = more binding, comparable within an allelic series) | 10.7 upbm affinity estimate (log intensity, higher = more binding, comparable within an allelic series) | 10.8 upbm affinity estimate (log intensity, higher = more binding, comparable within an allelic series) | 10.6 upbm affinity estimate (log intensity, higher = more binding, comparable within an allelic series) | 10.6 upbm affinity estimate (log intensity, higher = more binding, comparable within an allelic series) | 10.6 upbm affinity estimate (log intensity, higher = more binding, comparable within an allelic series) |  |  |  |  |  | 
